Bioassay records: PubChem, National Center for Advancing Translational Sciences (NCATS)
Pf growth 48h – inhibits P. falciparum growth in the first generation, 48 h | P. falciparum luciferase growth in erythrocytes, 48 h | Potency, µM (top dose mostly 28.7 µM), inactives show at the top dose activity change, negative = inhibition, usual class: inhibitors | hit rate 5.9% among 310,000 | AID 504832; note: potency is the fitted concentration of half-maximal effect
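A one-generation exposure of luciferase-tagged malaria parasites in RPMI 1640/Albumax erythrocyte culture, 37 C and 5% CO2. Inhibition is inferred from decreased luminescence after adding detection reagent.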
Pf growth 96h – P. falciparum growth inhibition at 96 hour, primary screen for plastid delayed-death inhibitors; AID 504834; P. falciparum luciferase reporter growth, 96 h; hit rate 6.9% among 320,000; Potency, µM (doses to about 28.7 µM), without a hit: at the top dose activity change, negative = inhibition, hits mostly inhibitors; note: potency is the fitted concentration of half-maximal effect
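Parasite growth measured via integrated firefly luciferase reporter in P. falciparum. Infected erythrocytes at 2% hematocrit, 0.05% parasitemia final were treated 96 hours at 37 C under 5% CO2, and luminescence was read.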
Sm TGR inh – inhibitors of Schistosoma mansoni thioredoxin glutathione reductase; Q962Y6; purified TGR, DTNB reduction, TNB absorbance 405 nm; Potency, µM (top dose mostly 114 µM), for inactives: at the highest dose activity change, negative = inhibition, hits mostly inhibitors; hit rate 3% among 360,000; AID 485364; note: potency is the fitted concentration of half-maximal effect; nearly all actives have a fitted effect of over 60% in size
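TGR 20 nM + NADPH 100 uM (dispensed conc.), cpd preinc 15 min RT; start with NADPH (500 uM addition) then DTNB (15 mM addition). Kinetic TNB absorbance, 405 nm filter. Four-parameter Hill fit across titration.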
HCMV inh – human cytomegalovirus inhibition. HFF cells, HCMV-luciferase reporter, 72 h; stronger effect = lower value. activity change, negative = inhibition, % at 57.5 µM. hit rate 4.5% among 410,000. AID 1259415; in the data active = activity change below about -60%; inconclusive = no clear call, values can overlap the other calls; inactive = above about -39%
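Compounds were evaluated in HFFs infected with an HCMV luciferase reporter virus (MOI 1 PFU/cell). Luciferase in lysates collected 72 h post infection served as the replication measure.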
FBPA Giardia inh – inhibitors of Giardia lamblia fructose-1,6-bisphosphate aldolase | A8B2U2 | purified Giardia FBPA | Potency, µM (top dose mostly 59.6 µM), inactives show at the highest dose activity, negative = inhibition, hits mostly inhibitors | hit rate 0.71% among 290,000 | AID 2451; note: potency is the fitted concentration of half-maximal effect; nearly all actives have a fitted effect of over 55% in size
Target sequence (A8B2U2 whole entry, looked up): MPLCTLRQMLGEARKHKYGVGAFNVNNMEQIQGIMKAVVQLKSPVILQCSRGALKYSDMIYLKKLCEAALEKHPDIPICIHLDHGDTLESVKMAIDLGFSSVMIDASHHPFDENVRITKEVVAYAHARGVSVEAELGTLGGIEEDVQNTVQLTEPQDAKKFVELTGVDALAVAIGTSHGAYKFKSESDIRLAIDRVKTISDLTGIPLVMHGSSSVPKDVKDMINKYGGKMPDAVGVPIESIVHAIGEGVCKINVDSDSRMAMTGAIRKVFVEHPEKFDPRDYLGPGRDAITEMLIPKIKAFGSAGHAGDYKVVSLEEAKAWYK
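40 nM FBPA preincubated 10 min at RT with compound (up to 57.5 uM final), then substrate plus GAPDH/TPI/NAD/arsenate coupling and diaphorase/resazurin added. Fluorescence read after 20 min at RT, 525/598 nm.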
* marks the source's active call; other numbers are inactive results; u = inconclusive; x = not tested or not shown; [ ] = dose if it differs, or a comment. Hits are enriched below; roughly 14% of the tested compounds scored in any of these assays. Unless noted, calls come from the whole dose curve; as a rule, active = well fitted curve in the direction sought with a large enough effect; inconclusive = small, poorly fitted or top-dose-only effect, or another doubt; inactive = no such curve, though single readings can be large; an effect the other way counts as inactive or inconclusive. % is set by controls: 0 for no effect and ±100 for the full control effect.

SMILES	Pf growth 48h	Pf growth 96h	Sm TGR inh	HCMV inh	FBPA Giardia inh
CCOC(=O)N1CCN(C(C(=O)NC2CCCC2)C(C)C)CC1 (centres undefined)	x	x	x	-21.3	x
COc1ccc(OC)c(C(=O)CSc2nc3c(c(=O)n(C)c(=O)n3C)n2C(C)C)c1	4.8%	14.7µM*	-1.7%	5.8	4.4%
COc1ccc2c(c1OC)CN1CCc3cc4c(cc3C1C2)OCO4 (centres undefined)	u	u	-3.6%	-87.2*	-7.2%
Cc1ccc(C)c(CSc2ncccc2C(=O)O)c1	9.9%	7.38µM*	-10.2%	0.2	-1.8%
Cc1ccc(O)c(-c2cc(-c3ccc(F)cc3)no2)c1	10.4µM*	u	2.8%	91.1	2.3%
COc1ccc(CC(=O)NNC(=O)Cc2ccc(OC)cc2)cc1	10.3%	-4.8%	x	x	7.9%
COc1ccc(C)cc1NS(=O)(=O)c1ccc(-c2cnc(C3CC3)o2)cc1	u	u	3.4%	-102.8*	x
Cc1nc2ccccc2c2c(N)c3ccccc3n12	u	8.28µM*	7.1%	-62.6*	-18.4%
O=C(NC1CCCC1)C1C2C=CC(C2)C1C(=O)N1CCOCC1 (centres undefined)	10.0%	9.28µM*	0.7%	14.5	1.4%
Nc1cc(C(=O)OCC(=O)NNC(=O)c2cccs2)ccc1Cl	-7.3%	-18.9%	-10.7%	-9.0	x
CC(=O)Nc1ccc(Sc2ncccc2C(=O)Nc2ccc(OC(F)(F)F)cc2)cn1	13.1µM*	u	3.9%	-12.6	2.4%
CCc1ccc(N(CC(=O)NC(C)C)C(=O)CCC(=O)Nc2nccs2)cc1	-11.0%	90.2%	-2.1%	13.7	0.5%
O=C(CCCCN1CCCCC1)c1ccccc1	x	x	x	14.6	x
COc1ccccc1-c1cc(C(=O)NC2CCN(C)CC2)c2ccc(Cl)c(C)c2n1	9.28µM*	u	3.4%	10.3	13.6%
COc1ccc(-c2noc(CCC(=O)N3CCN(c4ccccc4)CC3)n2)cc1	x	x	x	15.8	x
Cc1cc2oc(=O)c(CC(=O)NCCCN(C)C)c(C)c2c2occ(C(C)(C)C)c12	2.62µM*	1.85µM*	u	x	7.5%
CCC(NC(=S)NC1CCCCC1)c1ccccc1 (centres undefined)	u	u	6.7%	-89.2*	3.0%
COC(=O)[C@@H]1[C@@H](CO)[C@@H]2Cn3c(cccc3=O)[C@H]1N2C	x	x	x	5.1	x
CCCNCCC(c1ccco1)c1ccccc1OC (centres undefined)	-35.0%	23.0%	-8.3%	-20.5	-13.9%
O=C1C2ON(c3ccccc3)C(c3ccccc3F)C2C(=O)N1c1ccccc1 (centres undefined)	9.3%	-0.4%	0.0%	10.3	-1.4%
CC(=O)c1cccc(S(=O)(=O)NCC(C)(C)N2CCOCC2)c1	29.7%	32.9%	39.8µM*	11.9	-24.2%
c1ccc(CC2=NCCN2)cc1	-26.5%[12.8 µM]	u	4.1%	-2.8	-10.5%
CN(c1ccc(-c2csc(NC(=O)C3CC(=O)N(Cc4ccco4)C3)n2)cc1)S(C)(=O)=O (centres undefined)	u	u	-26.2%	24.2	x
O=C(CN1C(=O)NC2(CCCC2)C1=O)OCC(=O)c1cccc(Cl)c1	-17.5%	19.7%	-17.0%	5.3	x
CCc1cccc(OCC(=O)Nc2ccc(C)c(S(=O)(=O)N3CCCCCC3)c2)c1	u	u	4.1%	-14.6	x
SMILES	Pf growth 48h	Pf growth 96h	Sm TGR inh	HCMV inh	FBPA Giardia inh
CC(NC(=O)c1ccc2c(c1)CCN2S(=O)(=O)c1ccccc1)c1ccccc1 (centres undefined)	x	x	0.8%	-15.1	x
O=C1C=C(c2cccc(Cl)c2O)C[C@@H](c2ccc3c(c2)OCO3)C1	11.7µM*	u	-19.2%	61.3	x
CC(C)c1ccc(NC(=O)CCCc2nc(-c3ccc(Cl)cc3)no2)cc1	x	x	6.4%	-1.1	x
C[C@H](CO)N1C[C@H](C)[C@@H](CN(C)S(=O)(=O)c2ccccc2)Oc2ccc(NC(=O)Nc3ccccc3)cc2C1=O	x	x	x	-73.5*	x
COc1ccc2c(c1)CC(C1(O)C(=O)Nc3ccccc31)C2=O (centres undefined)	-12.7%	35.4%	70.8%	27.0	-2.2%
Cc1ccc(-c2csc(=Nc3cccnc3)n2CCCn2ccnc2)cc1C	10.4µM*	3.7µM*	-16.3%	-94.7*	4.1%
COc1ccc(/C=C/C(=O)NC(=S)NNC(=O)c2cc(OC)c(OC)c(OC)c2)cc1	14.7µM*	u	6.7%	-8.5	24.0%
Cc1oc2c(CN3CCCC3)c(O)ccc2c(=O)c1-c1ccc(Cl)cc1	u	-2.4%	-0.3%	-13.0	4.1%
Cc1ccc(-c2csc(N3CCC[C@@H]3C(=O)NCCn3c(C(F)(F)F)nc4ccccc43)n2)cc1	u	2.33µM*	-7.8%	-24.7	u
Cc1ccc(OCCC(=O)Nc2ccc(F)c(Cl)c2)cc1	6.9%	14.7µM*	7.9%	-26.4	-6.7%
O=C1C(NS(=O)(=O)c2cccs2)=C(N2CCN(c3cccc(Cl)c3)CC2)C(=O)c2ccccc21	11.7µM*	x	-23.8%	u	u
COc1cccc(NC(=S)Nc2ccc(F)cc2)c1	25.2%	-2.9%	u	16.2	-16.0%
CC(=O)c1cccc(NC(=O)c2cccc(NC(=O)c3ccco3)c2)c1	-1.2%	-20.1%	-18.7%	16.3	0.3%
COc1ccc(-c2nc3cnc(N(C)C)nc3n(CCC#N)c2=O)cc1	x	x	x	x	-0.5%
O=C(CSc1nc(C2CCCCC2)nc2ccccc12)NCc1ccco1	6.0%	27.2%	x	-102.4*	11.2%
CC(C)(C)n1cnc2cc(NCc3ccccc3Cl)ccc21	x	x	-1.8%	-4.4	x
COc1ccc(C)cc1NC(=O)C1CCN(S(=O)(=O)c2ccc3c(c2)NC(=O)CO3)CC1	-24.9%	53.5%	-2.8%	0.0	x
COc1ccc(N2C(=O)CC(N3CCN(Cc4ccc5c(c4)OCO5)CC3)C2=O)cc1 (centres undefined)	-26.7%	16.8%	17.8µM*	u	6.4%
CCOC(=O)N1CCc2c(sc3c2c(=O)n(CCc2ccccc2)c(=O)n3CC(=O)Nc2ccc(C)cc2)C1	x	x	-1.6%	-29.6	x
Cc1cccc(CNC(=O)c2ccc(NC(=O)C3=CSCCO3)cc2)c1	23.6%	u	6.3%	x	-11.7%
O=C1N[C@H](Cc2ccccc2)COC(=O)[C@H](Cc2ccc(F)cc2)CC/C=C/C[C@H]1CC(=O)N(CCO)Cc1ccccc1	x	x	x	-26.7	x
